For assay [1], the target named is Bile acid receptor (Homo sapiens) (UniProt Q96RI1). Put plainly: ATG_IR1_CIS: Attagene CIS-FACTORIAL HepG2 Assay for human Nuclear Receptor Subfamily 1 Group H Member 4 (NR1H4), IR1 submotif (AID 2282946). The note with it: IR1 reporter transcription, actives raise or lower the signal. Put shortly:
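HepG2 cells transiently transfected with multiplexed cis-element reporter units read endogenous transcription factor activity. After 24 h compound exposure, reporter mRNA was quantified by RT-PCR, fluorescent labelling, HpaI digestion and capillary electrophoresis; bidirectional fitting versus DMSO baseline.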

A short description of assay [2]: ATG_GRE_CIS: Attagene CIS-FACTORIAL HepG2 Assay for human Glucocorticoid Response Elements (GRE) (AID 2282947). To be noted: HepG2 GRE cis-reporter, Attagene multiplex mRNA; actives raise or lower the signal. Put shortly:
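Multiplexed cis-reporter mRNA induction, HepG2, 24 h post-dose. RT-PCR, FAM-labelled, HpaI-digested amplicons by CE. Bidirectional fit vs DMSO.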

Assay [3] is described as follows: ATG_ISRE_CIS: Attagene CIS-FACTORIAL HepG2 Assay for human Interferon Regulatory Factor 1 (IRF1) binding to an Interferon-Stimulated Response Element (ISRE) (AID 2282948). To be noted: HepG2 ISRE cis-reporter (Attagene), mRNA transcription readout; actives raise or lower the signal. Put shortly: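 Multiplexed mRNA reporter readout in human liver HepG2 cells: cis-element-driven reporters transfected, compound added for 24 h, transcripts amplified, fluorescently labelled and sized by capillary electrophoresis; curve fitting bidirectional against DMSO.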

Assay [4] can be described thus: ATG_M_32_CIS: Attagene CIS-FACTORIAL HepG2 Assay for M32 Transcription Factor (Internal Marker) (AID 2282949).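 Further: background control marker of the multiplexed CIS panel rather than a real target.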 To be noted: HepG2 Attagene cis-factorial M32 reporter, mRNA; actives raise or lower the signal. An outline of the steps:
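Transient MRTU transfection of HepG2; 24 h compound treatment; TriZol RNA, oligo(dT) RT, reporter PCR, 6-FAM primer extension, HpaI cut, CE. Gain/loss of signal vs DMSO.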

Assay [5] in a line: ATG_M_06_CIS: Attagene CIS-FACTORIAL HepG2 Assay for M06 Transcription Factor (Internal Marker) (AID 2282950). To be noted: HepG2 Attagene CIS-FACTORIAL M06 internal marker reporter; actives raise or lower the signal. Put shortly:
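Terse: HepG2, transient MRTU transfection (FuGene 6), 24 h dosing; total RNA, oligo(dT) RT, PCR, FAM label, HpaI cut, capillary electrophoresis; bidirectional fit vs DMSO baseline; background-control endpoint.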

Assay [6] has as its target Hypoxia-inducible factor 1-alpha (Homo sapiens) (UniProt Q16665). Put plainly: ATG_HIF1a_CIS: Attagene CIS-FACTORIAL HepG2 Assay for human Hypoxia Inducible Factor 1 (HIF1A) (AID 2282951). To be noted: HepG2 Attagene cis-factorial HIF1a reporter transcription; actives raise or lower the signal. An outline of the steps: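 Dosed 24 h, transfected HepG2 cells yielded total RNA whose reporter transcripts were RT-PCR-amplified and sized by capillary electrophoresis using fluorescent labelling; DMSO defined baseline, with gain and loss of signal both fitted.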

For assay [7], the target named is Hepatocyte nuclear factor 6 (Homo sapiens) (UniProt Q9UBC0). Put plainly: ATG_HNF6_CIS: Attagene CIS-FACTORIAL HepG2 Assay for human Hepatocyte Nuclear Factor 6 (HNF6) (AID 2282952). The note with it: HepG2 Attagene cis-factorial HNF6 reporter transcription; actives raise or lower the signal. Put shortly:
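Endogenous factor activity read in transiently transfected HepG2 via promoter-regulated reporter transcripts. RNA harvested 24 h post-dosing, reverse-transcribed, PCR-amplified, FAM-labelled, HpaI-digested and resolved by capillary electrophoresis; fitted in both directions against DMSO.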

Assay [8] deals with Heat shock factor protein 1 (Homo sapiens) (UniProt Q00613). Put plainly: ATG_HSE_CIS: Attagene CIS-FACTORIAL HepG2 Assay for human Heat Shock Transcription Factor 1 (HSE) (AID 2282953). The note with it: HepG2 HSE cis-reporter, Attagene RNA transcription; actives raise or lower the signal. An outline of the steps: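 Read-out: fluorescence of reporter-specific RT-PCR fragments separated by capillary electrophoresis. HepG2 carrying transfected cis-element reporter units; 24 h dosing; activity fitted in both directions relative to DMSO baseline.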

The nature of assay [9]: ATG_MRE_CIS: Attagene CIS-FACTORIAL HepG2 Assay for human Metal Responsive Element (MRE) (AID 2282954). To be noted: HepG2 MRE cis-reporter transcription, Attagene multiplex; actives raise or lower the signal. An outline of the steps: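 Multiplexed cis-reporter assay in human HepG2 liver cells, 24 h incubation with test chemical. Reporter transcripts measured by RT-PCR and capillary electrophoresis; values from bidirectional curve fitting versus DMSO.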

Assay [10] in a line: ATG_PBREM_CIS: Attagene CIS-FACTORIAL HepG2 Assay for human Phenobarbital-responsive Enhancer Module (PBREM) (AID 2282955). To be noted: HepG2 PBREM cis-reporter, Attagene multiplexed transcription; actives raise or lower the signal. Put shortly: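 Transfected liver-derived HepG2 cells exposed 24 h; PBREM reporter transcript quantified via RT-PCR and capillary electrophoresis, with activity in either direction referenced to DMSO.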

Assay [11] in a line: ATG_PXRE_CIS: Attagene CIS-FACTORIAL HepG2 Assay for human Pregnane X Receptor Element (PXRE) (AID 2282957). The note with it: HepG2 Attagene CIS-FACTORIAL PXRE reporter, mRNA; actives raise or lower the signal. An outline of the steps:
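Reporter transcripts under endogenous PXR-responsive cis-regulation quantified from total RNA of transfected HepG2 cells 24 h post-dosing, via RT-PCR with fluorescent primer extension and capillary electrophoresis. Gain or loss of signal fitted against DMSO baseline.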

Assay [12] is described as follows: ATG_RORE_CIS: Attagene CIS-FACTORIAL HepG2 Assay for human RAR-related Orphan Receptor Element (RORE) (AID 2282959). To be noted: HepG2 Attagene cis-factorial RORE reporter, mRNA; actives raise or lower the signal. Put shortly:
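Transiently transfected HepG2 reporter cells were treated 24 h. Reporter transcripts were detected by RT-PCR and capillary electrophoresis, with bidirectional fitting against DMSO.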

Assay [13] can be described thus: ATG_Sox_CIS: Attagene CIS-FACTORIAL HepG2 Assay for human SRY-box transcription factor (SOX) (AID 2282960). To be noted: HepG2 Attagene cis-factorial SOX reporter, mRNA; actives raise or lower the signal. An outline of the steps:
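Gain- or loss-of-signal endpoint, fitted bidirectionally with DMSO as negative control. Based on reporter mRNA from transfected HepG2 cells harvested 24 h post-treatment and quantified via RT-PCR and capillary electrophoresis.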

Assay [14] addresses Transcription factor Sp1 (Homo sapiens) (UniProt P08047). Put plainly: ATG_Sp1_CIS: Attagene CIS-FACTORIAL HepG2 Assay for human Specificity Protein 1 (Sp1) (AID 2282961). To be noted: HepG2 Sp1 cis-reporter transcription, actives raise or lower the signal. An outline of the steps: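 Endpoint reflects endogenous Sp1 transcriptional activity, not an exogenous fusion protein: HepG2 cells with transfected cis-regulated reporters, 24 h dosing, RT-PCR/capillary electrophoresis mRNA read-out, DMSO-normalised bidirectional fit.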

Assay [15] in a line: ATG_SREBP_CIS: Attagene CIS-FACTORIAL HepG2 Assay for human Sterol Regulatory Element Binding (SREBP) (AID 2282962). The note with it: HepG2 Attagene cis-factorial SREBP reporter, mRNA; actives raise or lower the signal. An outline of the steps:
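Endogenous factor activity is measured in HepG2 through multiplexed reporter units under cis-element control. Following a 24 h incubation, reporter transcripts are reverse-transcribed, PCR-amplified and sized by capillary electrophoresis; activity is fitted in both directions relative to DMSO.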

Assay [16] concerns the target Signal transducer and activator of transcription 3 (Homo sapiens) (UniProt P40763). Put plainly: ATG_STAT3_CIS: Attagene CIS-FACTORIAL HepG2 Assay for human Signal Transducer and Activator of Transcription 3 (STAT3) (AID 2282963). To be noted: HepG2, Attagene cis-factorial STAT3 reporter transcription; actives raise or lower the signal. Put shortly: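 Cis-factorial format: endogenous transcription factors in HepG2 drive transfected reporter units. After 24 h treatment, reporter RNA was reverse-transcribed, amplified, FAM-labelled and HpaI-digested before CE analysis; activity scored in both directions against DMSO.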

Assay [17] is described as follows: ATG_TA_CIS: Attagene CIS-FACTORIAL HepG2 Assay for human TA Basal Promoter (AID 2282964). The note with it: HepG2 Attagene CIS-factorial TA basal promoter reporter; actives raise or lower the signal. Put shortly: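 Transfected HepG2, 24 h compound exposure; RNA → RT-PCR → FAM primer extension → HpaI cut → CE fluorescence. Gain/loss-of-signal fitted against DMSO negative control. Background-control readout.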

A short description of assay [18]: ATG_TCF_b_cat_CIS: Attagene CIS-FACTORIAL HepG2 Assay for human T-Cell-Factor with beta-catenin (TCF/b-cat) (AID 2282965). To be noted: HepG2 TCF/beta-catenin cis-reporter transcription, actives raise or lower the signal. An outline of the steps:
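Endogenous transcription factor activity is captured through cis-promoter reporter constructs transiently introduced into human HepG2 liver cells. Induced reporter mRNA is measured after 24 h and fitted bidirectionally relative to DMSO.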

The target of assay [19] is Paired box protein Pax-6 (Homo sapiens) (UniProt P26367). Put plainly: ATG_Pax6_CIS: Attagene CIS-FACTORIAL HepG2 Assay for human Paired Box 6 (PAX6) (AID 2282956). To be noted: HepG2 CIS-FACTORIAL PAX6 reporter transcription, RNA readout; actives raise or lower the signal. Put shortly:
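Fluorescent RT-PCR products separated by capillary electrophoresis report PAX6-linked promoter mRNA in HepG2 cells 24 h post-dose. Curves fitted bidirectionally, DMSO as negative control.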

Assay [20] is described as follows: ATG_PPRE_CIS: Attagene CIS-FACTORIAL HepG2 Assay for human Peroxisome Proliferator-activated Response Element (PPRE) (AID 2282958). The note with it: HepG2 PPRE cis-element reporter, Attagene transcription factor profiling; actives raise or lower the signal. Put shortly:
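Measured endpoint: PPRE-controlled reporter mRNA, detected by RT-PCR and capillary electrophoresis fluorescence, from transiently transfected HepG2 cells 24 h after dosing. Curves fitted in both directions using DMSO baseline.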

This is an account of results in PubChem BioAssay (EPA / NIEHS).

Structures are written as SMILES. The source made the active and inactive calls. How the source made its calls: active means hit-call score of the fitted dose curve at least 0.9, where 1 is the maximum; inactive means score below 0.9.

Sequence of Paired box protein Pax-6 (Homo sapiens) (P26367 whole entry, looked up): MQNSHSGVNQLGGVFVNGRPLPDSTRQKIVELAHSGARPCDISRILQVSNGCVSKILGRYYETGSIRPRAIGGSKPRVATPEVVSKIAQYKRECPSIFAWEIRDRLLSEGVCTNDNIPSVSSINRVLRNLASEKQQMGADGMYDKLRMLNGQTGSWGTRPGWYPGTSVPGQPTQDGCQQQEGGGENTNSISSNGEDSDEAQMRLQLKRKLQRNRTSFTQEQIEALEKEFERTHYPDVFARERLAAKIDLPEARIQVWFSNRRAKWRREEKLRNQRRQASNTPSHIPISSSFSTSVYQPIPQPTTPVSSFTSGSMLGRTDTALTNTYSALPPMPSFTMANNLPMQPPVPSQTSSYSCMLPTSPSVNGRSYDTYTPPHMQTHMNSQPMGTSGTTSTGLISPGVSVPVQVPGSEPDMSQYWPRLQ
Sequence of Hypoxia-inducible factor 1-alpha (Homo sapiens) (Q16665 whole entry, looked up): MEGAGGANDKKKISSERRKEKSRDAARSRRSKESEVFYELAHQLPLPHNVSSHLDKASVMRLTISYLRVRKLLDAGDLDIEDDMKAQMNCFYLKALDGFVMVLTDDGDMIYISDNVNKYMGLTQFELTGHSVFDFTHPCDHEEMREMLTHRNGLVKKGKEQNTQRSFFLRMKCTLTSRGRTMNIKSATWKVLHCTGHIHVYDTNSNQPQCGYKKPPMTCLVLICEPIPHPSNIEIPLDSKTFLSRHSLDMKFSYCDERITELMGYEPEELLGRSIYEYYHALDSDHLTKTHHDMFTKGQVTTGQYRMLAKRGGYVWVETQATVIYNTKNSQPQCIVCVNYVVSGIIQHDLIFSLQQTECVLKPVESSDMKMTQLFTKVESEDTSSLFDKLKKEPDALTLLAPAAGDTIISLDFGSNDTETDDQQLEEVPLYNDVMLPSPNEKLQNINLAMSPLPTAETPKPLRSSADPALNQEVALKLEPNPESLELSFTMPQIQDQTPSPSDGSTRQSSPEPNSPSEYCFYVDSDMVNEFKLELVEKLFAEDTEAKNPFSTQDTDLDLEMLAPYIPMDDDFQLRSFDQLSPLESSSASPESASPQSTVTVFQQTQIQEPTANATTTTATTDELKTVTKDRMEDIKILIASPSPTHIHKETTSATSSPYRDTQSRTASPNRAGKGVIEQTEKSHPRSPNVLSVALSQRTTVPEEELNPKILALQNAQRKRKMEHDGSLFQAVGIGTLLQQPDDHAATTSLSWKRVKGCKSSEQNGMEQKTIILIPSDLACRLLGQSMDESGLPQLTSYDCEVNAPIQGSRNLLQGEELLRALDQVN
Sequence of Heat shock factor protein 1 (Homo sapiens) (Q00613 whole entry, looked up, the tested form may be a part): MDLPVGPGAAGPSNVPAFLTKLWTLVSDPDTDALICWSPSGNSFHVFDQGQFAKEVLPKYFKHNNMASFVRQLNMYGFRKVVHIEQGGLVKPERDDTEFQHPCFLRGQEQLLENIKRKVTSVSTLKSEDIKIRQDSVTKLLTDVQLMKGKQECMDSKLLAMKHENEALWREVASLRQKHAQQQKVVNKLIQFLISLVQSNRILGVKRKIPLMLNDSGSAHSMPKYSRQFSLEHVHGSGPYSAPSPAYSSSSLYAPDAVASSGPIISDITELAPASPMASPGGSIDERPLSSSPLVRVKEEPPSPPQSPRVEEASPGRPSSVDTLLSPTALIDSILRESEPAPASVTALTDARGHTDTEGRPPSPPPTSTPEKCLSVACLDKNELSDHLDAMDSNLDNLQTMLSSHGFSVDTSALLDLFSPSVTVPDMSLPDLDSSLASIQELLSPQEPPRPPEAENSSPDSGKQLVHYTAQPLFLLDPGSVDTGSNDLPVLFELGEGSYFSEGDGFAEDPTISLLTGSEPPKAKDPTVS
Sequence of Hepatocyte nuclear factor 6 (Homo sapiens) (Q9UBC0 whole entry, looked up): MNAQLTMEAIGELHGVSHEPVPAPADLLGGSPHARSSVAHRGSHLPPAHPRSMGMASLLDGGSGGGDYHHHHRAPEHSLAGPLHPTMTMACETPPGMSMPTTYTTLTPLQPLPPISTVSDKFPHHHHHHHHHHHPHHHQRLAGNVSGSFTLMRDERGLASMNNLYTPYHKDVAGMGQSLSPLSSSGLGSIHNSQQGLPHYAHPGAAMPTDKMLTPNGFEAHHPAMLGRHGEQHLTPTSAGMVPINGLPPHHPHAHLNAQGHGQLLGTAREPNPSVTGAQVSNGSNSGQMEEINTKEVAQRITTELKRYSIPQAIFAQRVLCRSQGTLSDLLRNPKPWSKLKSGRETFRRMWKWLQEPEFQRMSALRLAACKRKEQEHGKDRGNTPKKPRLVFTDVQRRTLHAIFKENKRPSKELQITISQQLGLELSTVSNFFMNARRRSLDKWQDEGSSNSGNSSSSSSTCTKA
Sequence of Transcription factor Sp1 (Homo sapiens) (P08047 whole entry, looked up, the tested form may be a part): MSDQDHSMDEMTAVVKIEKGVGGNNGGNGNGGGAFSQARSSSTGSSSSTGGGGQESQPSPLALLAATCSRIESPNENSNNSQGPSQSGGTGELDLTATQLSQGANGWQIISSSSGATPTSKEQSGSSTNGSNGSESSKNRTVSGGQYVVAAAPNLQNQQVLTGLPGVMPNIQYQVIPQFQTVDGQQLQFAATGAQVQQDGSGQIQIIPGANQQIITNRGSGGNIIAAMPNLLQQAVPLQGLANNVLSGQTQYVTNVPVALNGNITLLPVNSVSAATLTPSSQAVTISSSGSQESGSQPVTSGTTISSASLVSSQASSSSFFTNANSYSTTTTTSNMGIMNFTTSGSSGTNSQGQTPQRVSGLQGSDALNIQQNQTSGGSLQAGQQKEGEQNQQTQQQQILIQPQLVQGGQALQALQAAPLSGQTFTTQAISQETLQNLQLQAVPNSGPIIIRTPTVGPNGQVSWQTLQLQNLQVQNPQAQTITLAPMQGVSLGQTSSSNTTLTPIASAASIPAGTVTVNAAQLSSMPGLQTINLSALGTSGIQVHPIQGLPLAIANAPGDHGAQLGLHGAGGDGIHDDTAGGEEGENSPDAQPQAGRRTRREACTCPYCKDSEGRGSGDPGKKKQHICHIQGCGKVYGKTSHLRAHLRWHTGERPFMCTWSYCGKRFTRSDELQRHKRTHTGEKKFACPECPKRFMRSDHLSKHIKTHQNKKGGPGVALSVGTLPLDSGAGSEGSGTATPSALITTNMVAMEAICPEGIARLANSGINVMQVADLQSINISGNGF
Sequence of Bile acid receptor (Homo sapiens) (Q96RI1 whole entry, looked up): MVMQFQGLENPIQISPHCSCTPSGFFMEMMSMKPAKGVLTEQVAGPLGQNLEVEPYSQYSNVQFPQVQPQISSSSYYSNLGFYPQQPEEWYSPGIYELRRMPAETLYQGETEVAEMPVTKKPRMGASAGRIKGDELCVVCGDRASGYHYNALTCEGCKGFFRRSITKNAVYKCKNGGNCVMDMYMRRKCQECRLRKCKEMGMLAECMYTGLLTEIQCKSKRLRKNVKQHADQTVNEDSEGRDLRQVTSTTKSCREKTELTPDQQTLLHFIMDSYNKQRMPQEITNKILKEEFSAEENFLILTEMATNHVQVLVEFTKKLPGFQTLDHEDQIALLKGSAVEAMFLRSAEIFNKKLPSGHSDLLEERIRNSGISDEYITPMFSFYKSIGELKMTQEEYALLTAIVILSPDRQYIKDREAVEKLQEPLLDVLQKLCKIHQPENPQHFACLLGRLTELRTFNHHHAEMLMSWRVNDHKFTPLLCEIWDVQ
Sequence of Signal transducer and activator of transcription 3 (Homo sapiens) (P40763 whole entry, looked up): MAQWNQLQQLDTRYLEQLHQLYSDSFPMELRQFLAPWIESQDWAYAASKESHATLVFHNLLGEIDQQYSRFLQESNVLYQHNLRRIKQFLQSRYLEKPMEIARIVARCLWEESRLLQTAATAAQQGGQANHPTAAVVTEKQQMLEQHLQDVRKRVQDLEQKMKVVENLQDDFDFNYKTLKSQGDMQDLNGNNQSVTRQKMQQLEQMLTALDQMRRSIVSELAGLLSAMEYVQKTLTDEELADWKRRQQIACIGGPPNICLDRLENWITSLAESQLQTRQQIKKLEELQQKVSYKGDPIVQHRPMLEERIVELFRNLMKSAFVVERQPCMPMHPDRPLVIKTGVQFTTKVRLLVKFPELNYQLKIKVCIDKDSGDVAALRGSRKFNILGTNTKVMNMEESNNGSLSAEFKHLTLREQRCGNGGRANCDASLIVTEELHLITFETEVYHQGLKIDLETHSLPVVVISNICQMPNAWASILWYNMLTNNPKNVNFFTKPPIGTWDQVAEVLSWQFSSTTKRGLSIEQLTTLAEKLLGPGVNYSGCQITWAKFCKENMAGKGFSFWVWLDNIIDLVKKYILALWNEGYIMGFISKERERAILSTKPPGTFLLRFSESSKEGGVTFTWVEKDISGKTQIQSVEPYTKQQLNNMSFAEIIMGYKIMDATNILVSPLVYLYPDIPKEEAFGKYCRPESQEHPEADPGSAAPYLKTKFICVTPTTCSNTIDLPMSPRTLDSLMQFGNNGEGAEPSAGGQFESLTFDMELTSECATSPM

The term AC50 denotes the concentration giving half of the maximal activity seen. As for `CCC(C)c1ccc(O)cc1` (stereo not given), the compound was classed as inactive in assay [1], in assay [2], in assay [3], in assay [4], in assay [5] and in [6]. The outcome in [7], in assay [8], in [10], in [12], in [13] and in [14] was inactive. Further, the outcome in assay [16], in assay [17] and in assay [18] was inactive. The AC50 was 82.1 µM (active) in [9], 26.5 µM (active) in [11] and 163 µM (active) in [15].
`OCCCl`: the compound was classed as inactive in assay [1], in [2], in [3], in assay [4], in assay [5] and in assay [6]. The call in [7], in assay [8], in assay [9], in assay [10], in [19] and in assay [11] was inactive. The outcome in assay [20], in [12], in assay [13], in assay [14], in assay [15] and in assay [17] was inactive. Also, the outcome in assay [18] was inactive.
On to `Nc1ccc(N=Nc2ccccc2)cc1`, for which the result in assay [1], in assay [2], in assay [4], in assay [5], in assay [7] and in assay [8] was inactive. Further, the result in assay [13], in assay [14] and in assay [15] was inactive. Besides, the AC50 in assay [3] was 57.2 µM (active); in assay [6] it was 58.1 µM (active); in assay [9] it was 67 µM (active); in assay [10], 67.3 µM (active); in assay [19], 47.4 µM (active); in assay [11], 57.7 µM (active). Also, the AC50 in assay [20] is 77.9 µM (active); in assay [12], 40.7 µM (active); in assay [17] it was 52.2 µM (active); in assay [18] it was 27.4 µM (active).
Regarding `O=C(N[C@H](c1ccccc1)[C@@H]1CN2CCC1CC2)c1c(Cl)ccc(C(F)(F)F)c1Cl`, the outcome in assay [1], in assay [2], in assay [3], in assay [4], in assay [5] and in assay [7] was inactive. For the same compound, the outcome in assay [8], in [9], in assay [10], in [19], in assay [20] and in assay [12] was inactive. The compound was classed as inactive in assay [13], in assay [14], in assay [17] and in [18]. In addition, the AC50 is 0.207 µM (active) in assay [6], 0.458 µM (active) in [11] and 5.4 µM (active) in [15].
